# According to the supplement of paper PMC11732987, “Enantioselective OTUD7B fragment discovery through chemoproteomics screening and high-throughput optimisation” (Communications Chemistry, 2025):
# Unmarked numbers belong to inactive results.
# How the values were obtained:
# Experiment in all cases: log2 ratio of Biotin-Ahx-Ub-VS probe labelling (fragment/DMSO); higher = less target engagement (more negative = stronger competition), active = hit call of the paper (q ≤ 0.05, log2 ratio ≤ -1)
# Conditions in all cases: compound concentration: 200 uM; treatment time: 3 h
# [1] = biological target: T1, ALG13 (UniProt Q9NP73)
# T1 sequence (whole entry): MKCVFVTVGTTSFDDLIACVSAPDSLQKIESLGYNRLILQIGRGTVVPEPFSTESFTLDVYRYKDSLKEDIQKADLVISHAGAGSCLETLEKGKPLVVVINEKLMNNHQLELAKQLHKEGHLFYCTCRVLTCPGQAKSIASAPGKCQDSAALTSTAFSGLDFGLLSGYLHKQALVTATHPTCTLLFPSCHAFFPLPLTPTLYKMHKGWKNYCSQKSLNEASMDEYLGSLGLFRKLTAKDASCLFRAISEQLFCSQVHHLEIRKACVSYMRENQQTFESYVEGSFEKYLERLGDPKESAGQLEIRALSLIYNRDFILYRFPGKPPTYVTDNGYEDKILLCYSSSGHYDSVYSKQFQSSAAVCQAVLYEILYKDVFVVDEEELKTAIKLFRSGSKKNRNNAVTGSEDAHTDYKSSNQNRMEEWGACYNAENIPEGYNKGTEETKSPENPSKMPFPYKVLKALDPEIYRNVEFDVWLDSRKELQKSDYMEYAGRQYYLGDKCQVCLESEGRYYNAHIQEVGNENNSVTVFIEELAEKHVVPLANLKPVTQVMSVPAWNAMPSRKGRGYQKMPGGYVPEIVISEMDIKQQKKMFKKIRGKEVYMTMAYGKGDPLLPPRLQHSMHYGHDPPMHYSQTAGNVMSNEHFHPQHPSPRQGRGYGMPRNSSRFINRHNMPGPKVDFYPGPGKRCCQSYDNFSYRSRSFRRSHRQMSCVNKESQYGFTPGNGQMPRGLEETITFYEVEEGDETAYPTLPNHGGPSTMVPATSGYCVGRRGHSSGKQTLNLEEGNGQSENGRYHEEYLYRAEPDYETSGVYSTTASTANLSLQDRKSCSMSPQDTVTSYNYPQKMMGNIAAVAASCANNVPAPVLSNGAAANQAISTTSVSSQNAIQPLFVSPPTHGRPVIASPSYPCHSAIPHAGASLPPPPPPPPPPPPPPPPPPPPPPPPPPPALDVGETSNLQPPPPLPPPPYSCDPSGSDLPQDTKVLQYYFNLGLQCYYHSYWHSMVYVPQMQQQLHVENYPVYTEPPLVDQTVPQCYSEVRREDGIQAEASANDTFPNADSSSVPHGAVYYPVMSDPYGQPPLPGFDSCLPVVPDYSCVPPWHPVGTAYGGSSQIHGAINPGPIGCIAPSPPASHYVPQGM
# Method in brief: (§1)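 Lysate from HEK293T cells, 495 µg per sample in Tris/CHAPS/IGEPAL buffer with protease inhibitors, was treated for 3 h in triplicate with fragment at 200 µM or vehicle. Biotin-Ahx-Ub-VS was next added at 0.5 µM final for 1 h. The labelled DUBs were enriched with NeutrAvidin, digested with LysC and trypsin, and run by diaPASEF LC-MS/MS, with values given as average log2 fragment/vehicle ratios by unpaired t-test on global-median-normalised Spectronaut quantities of proteins with ≥2 unique peptides.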
# [2] = biological target: ATXN3 (UniProt P54252)
# Method in brief: as §1
# [3] = biological target: T2, BAP1 (UniProt Q92560)
# T2 sequence (whole entry): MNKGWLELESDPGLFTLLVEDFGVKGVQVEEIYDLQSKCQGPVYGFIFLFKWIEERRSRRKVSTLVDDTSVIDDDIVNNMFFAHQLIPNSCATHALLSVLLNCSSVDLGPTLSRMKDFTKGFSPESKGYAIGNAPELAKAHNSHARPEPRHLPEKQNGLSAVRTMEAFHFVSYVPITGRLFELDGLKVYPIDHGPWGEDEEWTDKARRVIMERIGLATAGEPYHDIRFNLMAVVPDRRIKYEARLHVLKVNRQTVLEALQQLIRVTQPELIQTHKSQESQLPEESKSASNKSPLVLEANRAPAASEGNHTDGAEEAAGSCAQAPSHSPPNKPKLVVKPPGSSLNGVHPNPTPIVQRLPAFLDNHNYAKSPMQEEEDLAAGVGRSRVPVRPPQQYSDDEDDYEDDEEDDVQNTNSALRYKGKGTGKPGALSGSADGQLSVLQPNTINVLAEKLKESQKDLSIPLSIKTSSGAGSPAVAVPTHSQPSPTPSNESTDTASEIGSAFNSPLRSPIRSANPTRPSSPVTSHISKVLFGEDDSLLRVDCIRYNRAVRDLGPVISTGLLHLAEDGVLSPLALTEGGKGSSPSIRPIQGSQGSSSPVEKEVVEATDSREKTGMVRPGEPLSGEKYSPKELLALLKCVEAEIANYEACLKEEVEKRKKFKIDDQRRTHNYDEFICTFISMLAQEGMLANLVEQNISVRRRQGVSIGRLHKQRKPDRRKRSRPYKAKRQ
# Method in brief: as §1
# [4] = biological target: EIF3F (UniProt O00303)
# Method in brief: as §1
# [5] = biological target: EIF3H (UniProt O15372)
# Method in brief: as §1
# [6] = biological target: T3, FAM105A (UniProt Q9NUU6)
# T3 sequence (whole entry): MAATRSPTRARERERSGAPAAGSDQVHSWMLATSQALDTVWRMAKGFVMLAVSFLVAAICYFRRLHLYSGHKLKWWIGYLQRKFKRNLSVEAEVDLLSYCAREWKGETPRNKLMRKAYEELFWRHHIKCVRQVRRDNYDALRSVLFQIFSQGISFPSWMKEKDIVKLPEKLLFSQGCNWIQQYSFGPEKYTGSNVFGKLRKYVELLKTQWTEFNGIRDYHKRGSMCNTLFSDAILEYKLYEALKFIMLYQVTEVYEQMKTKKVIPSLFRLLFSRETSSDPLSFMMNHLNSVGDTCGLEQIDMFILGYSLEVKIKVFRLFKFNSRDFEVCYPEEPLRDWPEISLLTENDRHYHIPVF
# Method in brief: as §1
# [7] = biological target: OTUB1 (UniProt Q96FW1)
# Method in brief: as §1
# [8] = biological target: T4, OTUD4 (UniProt Q01804)
# T4 sequence (whole entry): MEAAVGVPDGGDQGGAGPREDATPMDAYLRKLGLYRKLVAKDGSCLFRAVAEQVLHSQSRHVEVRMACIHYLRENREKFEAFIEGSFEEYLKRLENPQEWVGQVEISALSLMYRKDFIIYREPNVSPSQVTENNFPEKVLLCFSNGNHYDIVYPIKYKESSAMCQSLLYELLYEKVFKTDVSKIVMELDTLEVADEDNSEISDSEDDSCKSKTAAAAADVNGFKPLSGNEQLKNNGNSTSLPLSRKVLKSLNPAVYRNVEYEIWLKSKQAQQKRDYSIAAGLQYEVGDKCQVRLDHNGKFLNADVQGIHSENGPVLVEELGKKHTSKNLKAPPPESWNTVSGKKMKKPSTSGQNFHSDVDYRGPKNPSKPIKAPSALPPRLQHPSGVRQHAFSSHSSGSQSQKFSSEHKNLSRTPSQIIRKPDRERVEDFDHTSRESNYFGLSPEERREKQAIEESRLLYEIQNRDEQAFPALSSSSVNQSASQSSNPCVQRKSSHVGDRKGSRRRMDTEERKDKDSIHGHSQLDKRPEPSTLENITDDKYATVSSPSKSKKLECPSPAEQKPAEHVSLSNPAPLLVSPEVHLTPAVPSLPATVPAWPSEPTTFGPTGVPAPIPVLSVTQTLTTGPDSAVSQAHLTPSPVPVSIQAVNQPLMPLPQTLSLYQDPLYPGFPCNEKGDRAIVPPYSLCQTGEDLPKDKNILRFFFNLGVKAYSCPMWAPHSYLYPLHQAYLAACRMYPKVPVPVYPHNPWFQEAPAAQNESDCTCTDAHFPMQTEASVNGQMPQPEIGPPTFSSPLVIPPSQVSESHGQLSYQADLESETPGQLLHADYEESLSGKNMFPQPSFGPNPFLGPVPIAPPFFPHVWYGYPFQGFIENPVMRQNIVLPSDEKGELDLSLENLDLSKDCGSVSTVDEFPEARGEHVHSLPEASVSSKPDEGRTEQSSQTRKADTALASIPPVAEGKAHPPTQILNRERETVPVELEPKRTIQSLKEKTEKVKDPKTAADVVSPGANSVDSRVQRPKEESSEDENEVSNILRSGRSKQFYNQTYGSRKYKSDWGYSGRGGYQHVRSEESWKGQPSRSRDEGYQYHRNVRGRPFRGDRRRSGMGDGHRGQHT
# Method in brief: as §1
# [9] = biological target: T5, OTUD5 (UniProt Q96G74)
# T5 sequence (whole entry): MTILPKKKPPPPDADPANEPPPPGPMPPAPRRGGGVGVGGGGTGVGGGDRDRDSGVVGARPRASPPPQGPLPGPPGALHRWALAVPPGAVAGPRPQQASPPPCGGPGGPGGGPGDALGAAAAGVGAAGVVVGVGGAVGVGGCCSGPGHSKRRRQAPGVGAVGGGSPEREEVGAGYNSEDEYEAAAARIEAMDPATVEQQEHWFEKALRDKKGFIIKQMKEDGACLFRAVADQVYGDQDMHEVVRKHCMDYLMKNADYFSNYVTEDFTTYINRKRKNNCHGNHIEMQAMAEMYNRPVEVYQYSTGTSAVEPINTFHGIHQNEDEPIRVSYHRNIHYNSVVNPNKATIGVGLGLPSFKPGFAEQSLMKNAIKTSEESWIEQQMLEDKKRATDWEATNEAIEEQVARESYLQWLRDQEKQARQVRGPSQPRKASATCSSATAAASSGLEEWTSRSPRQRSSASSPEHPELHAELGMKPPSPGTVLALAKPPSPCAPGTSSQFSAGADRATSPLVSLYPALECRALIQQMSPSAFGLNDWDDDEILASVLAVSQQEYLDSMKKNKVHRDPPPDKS
# Method in brief: as §1
# EIF3H, sequence (O15372 whole entry): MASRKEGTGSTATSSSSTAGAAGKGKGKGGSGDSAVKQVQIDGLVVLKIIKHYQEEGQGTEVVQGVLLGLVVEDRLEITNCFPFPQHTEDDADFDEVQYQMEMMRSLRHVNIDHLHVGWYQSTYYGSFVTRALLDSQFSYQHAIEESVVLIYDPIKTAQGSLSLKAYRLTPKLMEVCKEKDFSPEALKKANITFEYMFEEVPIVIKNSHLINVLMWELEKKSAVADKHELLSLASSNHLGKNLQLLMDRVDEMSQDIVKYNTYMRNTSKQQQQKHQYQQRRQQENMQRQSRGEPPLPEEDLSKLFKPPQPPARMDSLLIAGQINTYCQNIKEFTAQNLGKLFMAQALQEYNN
# OTUB1, sequence (Q96FW1 whole entry): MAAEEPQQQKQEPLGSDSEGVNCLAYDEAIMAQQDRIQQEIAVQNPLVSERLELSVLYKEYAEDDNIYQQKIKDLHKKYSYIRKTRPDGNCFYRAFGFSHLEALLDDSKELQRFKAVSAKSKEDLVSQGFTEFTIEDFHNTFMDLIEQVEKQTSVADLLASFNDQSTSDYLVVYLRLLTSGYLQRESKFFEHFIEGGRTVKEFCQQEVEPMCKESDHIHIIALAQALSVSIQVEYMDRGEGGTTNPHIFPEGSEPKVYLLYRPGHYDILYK
# EIF3F, sequence (O00303 whole entry): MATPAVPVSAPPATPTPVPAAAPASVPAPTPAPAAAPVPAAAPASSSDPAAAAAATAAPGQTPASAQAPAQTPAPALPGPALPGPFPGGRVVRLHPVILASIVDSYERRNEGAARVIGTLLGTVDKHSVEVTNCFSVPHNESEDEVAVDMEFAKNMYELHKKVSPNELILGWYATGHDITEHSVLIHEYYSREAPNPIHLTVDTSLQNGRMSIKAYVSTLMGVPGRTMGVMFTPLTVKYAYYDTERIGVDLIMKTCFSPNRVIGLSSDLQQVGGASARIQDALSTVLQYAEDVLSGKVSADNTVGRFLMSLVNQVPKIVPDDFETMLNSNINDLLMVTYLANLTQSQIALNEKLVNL
# ATXN3, sequence (P54252 whole entry): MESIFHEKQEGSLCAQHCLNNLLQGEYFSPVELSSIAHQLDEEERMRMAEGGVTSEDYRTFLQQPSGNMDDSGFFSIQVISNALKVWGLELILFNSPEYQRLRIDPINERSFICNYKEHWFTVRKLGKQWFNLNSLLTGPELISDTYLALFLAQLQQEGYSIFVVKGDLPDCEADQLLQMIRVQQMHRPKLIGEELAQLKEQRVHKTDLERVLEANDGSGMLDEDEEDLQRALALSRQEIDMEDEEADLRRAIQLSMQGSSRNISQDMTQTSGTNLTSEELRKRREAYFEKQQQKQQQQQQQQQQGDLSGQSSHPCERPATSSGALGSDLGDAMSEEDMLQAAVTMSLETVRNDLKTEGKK
smiles,measurement,setting,value
Cl.Cn1ncc2c1CC(NC(=O)CCl)CC2 (centres undefined),log2 ratio of Biotin-Ahx-Ub-VS probe labelling,[1],0.027
same,log2 ratio of Biotin-Ahx-Ub-VS probe labelling,[2],-0.0274
same,log2 ratio of Biotin-Ahx-Ub-VS probe labelling,[3],-1.1 (active)
same,log2 ratio of Biotin-Ahx-Ub-VS probe labelling,[4],-0.121
same,log2 ratio of Biotin-Ahx-Ub-VS probe labelling,[5],-0.266
same,log2 ratio of Biotin-Ahx-Ub-VS probe labelling,[6],0.307
same,log2 ratio of Biotin-Ahx-Ub-VS probe labelling,[7],-0.112
same,log2 ratio of Biotin-Ahx-Ub-VS probe labelling,[8],-0.464
same,log2 ratio of Biotin-Ahx-Ub-VS probe labelling,[9],0.000518
